# Laboratory results from PMC5700166.
# Numbering of substitutions follows the chain as printed.
# What was measured:
# Test in all cases: protein-binding microarray (PBM); PBM: ~300 nM protein, 6 mM HEPES pH 7.8, 80 mM KCl, 0.5 mM EDTA, 0.5 mM EGTA, 6% glycerol, 35 ng/ul poly-dIdC, 1% milk, 1 h, room temperature; Ap Aiptasia and Nv Nematostella (sea anemones) / Co Capsaspora / Aq Amphimedon (sponge) / Dm Drosophila / Hu human; RHD is the Rel homology domain; high values mean tight binding
# Settings in all cases: dsDNA, one strand shown
# [1] = biological target: T1, GST-Nv-NF-kB (Ser allele) (Nematostella vectensis, UniProt A7UNT2 2-411)
# T1 sequence: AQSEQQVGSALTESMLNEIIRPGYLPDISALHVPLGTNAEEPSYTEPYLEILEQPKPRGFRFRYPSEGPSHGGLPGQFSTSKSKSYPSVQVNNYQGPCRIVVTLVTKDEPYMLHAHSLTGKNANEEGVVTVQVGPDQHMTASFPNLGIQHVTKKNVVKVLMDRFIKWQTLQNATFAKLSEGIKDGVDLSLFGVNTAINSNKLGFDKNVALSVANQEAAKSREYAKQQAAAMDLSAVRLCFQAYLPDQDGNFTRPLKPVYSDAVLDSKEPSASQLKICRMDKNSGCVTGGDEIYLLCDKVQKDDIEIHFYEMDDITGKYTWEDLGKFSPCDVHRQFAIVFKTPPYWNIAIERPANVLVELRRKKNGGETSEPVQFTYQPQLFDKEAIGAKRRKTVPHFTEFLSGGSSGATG
# GST-Hu-p50 = GST-Hu-p50 (Homo sapiens, UniProt P19838 7-356)
# Sequence of GST-Hu-p50 (P19838 7-356): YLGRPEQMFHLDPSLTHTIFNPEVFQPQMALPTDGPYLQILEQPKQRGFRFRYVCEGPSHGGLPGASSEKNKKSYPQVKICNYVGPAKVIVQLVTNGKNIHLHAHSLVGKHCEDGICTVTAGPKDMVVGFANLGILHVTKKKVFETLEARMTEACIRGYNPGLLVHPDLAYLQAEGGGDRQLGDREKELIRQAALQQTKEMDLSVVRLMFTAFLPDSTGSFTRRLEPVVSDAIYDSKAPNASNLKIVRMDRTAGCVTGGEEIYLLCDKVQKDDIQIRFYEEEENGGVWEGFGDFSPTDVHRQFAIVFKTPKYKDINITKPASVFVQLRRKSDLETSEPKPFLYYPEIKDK
# GST-Ap-NF-kB RHD = biological target: T2, GST-Ap-NF-kB RHD (Exaiptasia pallida (Aiptasia), UniProt A0A913YAJ5 2-422)
# T2 sequence: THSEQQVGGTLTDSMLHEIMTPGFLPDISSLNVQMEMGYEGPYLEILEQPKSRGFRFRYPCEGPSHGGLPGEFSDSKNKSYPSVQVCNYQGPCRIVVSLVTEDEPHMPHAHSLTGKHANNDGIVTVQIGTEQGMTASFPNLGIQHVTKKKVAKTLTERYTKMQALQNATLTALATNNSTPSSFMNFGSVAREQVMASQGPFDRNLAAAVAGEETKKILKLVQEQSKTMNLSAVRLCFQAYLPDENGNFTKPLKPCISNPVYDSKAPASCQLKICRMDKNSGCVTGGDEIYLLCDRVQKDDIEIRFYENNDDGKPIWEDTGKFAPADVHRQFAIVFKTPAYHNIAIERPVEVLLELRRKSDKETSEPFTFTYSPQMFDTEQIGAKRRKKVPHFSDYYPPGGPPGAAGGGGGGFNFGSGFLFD
# GST-Co-NF-kB = biological target: T3, GST-Co-NF-kB (Capsaspora owczarzaki, UniProt F1ARL5 200-546)
# T3 sequence: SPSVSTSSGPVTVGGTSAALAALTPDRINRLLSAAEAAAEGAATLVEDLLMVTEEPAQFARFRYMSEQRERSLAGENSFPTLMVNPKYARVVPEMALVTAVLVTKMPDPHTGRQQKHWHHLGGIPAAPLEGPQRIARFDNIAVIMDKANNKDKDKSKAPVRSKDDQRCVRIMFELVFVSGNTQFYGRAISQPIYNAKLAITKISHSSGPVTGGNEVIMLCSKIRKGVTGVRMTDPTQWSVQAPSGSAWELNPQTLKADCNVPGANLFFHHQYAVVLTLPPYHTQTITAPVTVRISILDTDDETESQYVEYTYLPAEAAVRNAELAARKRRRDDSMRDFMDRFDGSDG
# GST-Dm-Relish = biological target: T4, GST-Dm-Relish (Drosophila melanogaster, UniProt Q94527 99-473)
# T4 sequence: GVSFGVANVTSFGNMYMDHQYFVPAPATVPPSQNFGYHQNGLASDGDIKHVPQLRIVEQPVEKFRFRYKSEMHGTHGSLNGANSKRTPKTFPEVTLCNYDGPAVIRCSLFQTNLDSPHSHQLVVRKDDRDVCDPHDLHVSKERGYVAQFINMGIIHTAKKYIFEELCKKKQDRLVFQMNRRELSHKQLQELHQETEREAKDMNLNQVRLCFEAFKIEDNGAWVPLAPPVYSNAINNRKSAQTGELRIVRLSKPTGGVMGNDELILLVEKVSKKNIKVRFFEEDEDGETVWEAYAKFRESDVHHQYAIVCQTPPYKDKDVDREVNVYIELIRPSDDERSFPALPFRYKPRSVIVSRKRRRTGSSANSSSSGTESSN
# GST-Aq-NF-kB = biological target: T5, GST-Aq-NF-kB (Amphimedon queenslandica, UniProt A9Y5G7 2-389)
# T5 sequence: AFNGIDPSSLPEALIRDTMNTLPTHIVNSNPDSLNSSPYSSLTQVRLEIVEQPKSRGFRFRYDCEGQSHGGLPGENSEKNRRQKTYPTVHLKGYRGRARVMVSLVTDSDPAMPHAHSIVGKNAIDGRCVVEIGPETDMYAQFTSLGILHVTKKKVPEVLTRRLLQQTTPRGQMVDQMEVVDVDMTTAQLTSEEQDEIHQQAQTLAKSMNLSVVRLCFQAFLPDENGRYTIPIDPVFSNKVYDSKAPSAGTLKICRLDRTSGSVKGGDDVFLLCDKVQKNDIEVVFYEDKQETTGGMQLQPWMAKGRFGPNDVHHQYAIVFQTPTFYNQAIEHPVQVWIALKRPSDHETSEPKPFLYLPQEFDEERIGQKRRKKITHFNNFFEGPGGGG
# [2] = biological target: T6, GST-Nv-NF-kB (Cys allele) (Nematostella vectensis, UniProt E5G601 2-411)
# T6 sequence: T1 sequence with R21Q, S66C, N207S, Q215E, A217V, K225E, E268A, E399D
sequence,measurement,setting,value
CCGATTAACATCACGTGTGTAGGTGATGTTAATCGGGTCTTGATTCGCTTGACGCTGCTG,binding signal,[1],1.58 z-score
same,binding signal,GST-Hu-p50,1.87 z-score
CCGATTAACATCACCCCGCATGCTGATGTTAATCGGGTCTTGATTCGCTTGACGCTGCTG,binding signal,GST-Ap-NF-kB RHD,1.75 z-score
same,binding signal,GST-Co-NF-kB,1.97 z-score
same,binding signal,GST-Hu-p50,1.34 z-score
CCGATTAACATCACGGGCAGTGGTGATGTTAATCGGGTCTTGATTCGCTTGACGCTGCTG,binding signal,GST-Co-NF-kB,1.25 z-score
same,binding signal,GST-Dm-Relish,1.02 z-score
same,binding signal,GST-Hu-p50,1.37 z-score
CCGATTAACATCACCTGAACTATTGATGTTAATCGGGTCTTGATTCGCTTGACGCTGCTG,binding signal,GST-Hu-p50,1.45 z-score
CCGATTAACATCAGGAATTCCGATGATGTTAATCGGGTCTTGATTCGCTTGACGCTGCTG,binding signal,GST-Dm-Relish,2.4 z-score
same,binding signal,GST-Aq-NF-kB,1.28 z-score
CCGATTAACATCATGATATCCGGTGATGTTAATCGGGTCTTGATTCGCTTGACGCTGCTG,binding signal,GST-Dm-Relish,1.07 z-score
same,binding signal,GST-Hu-p50,1.11 z-score
CCGATTAACATCACCCACCGATTTGATGTTAATCGGGTCTTGATTCGCTTGACGCTGCTG,binding signal,GST-Ap-NF-kB RHD,1.07 z-score
CCGATTAACATCAGGATTTACCATGATGTTAATCGGGTCTTGATTCGCTTGACGCTGCTG,binding signal,GST-Dm-Relish,3.08 z-score
same,binding signal,GST-Aq-NF-kB,1.48 z-score
CCGATTAACATCATTTCTTACGGTGATGTTAATCGGGTCTTGATTCGCTTGACGCTGCTG,binding signal,GST-Dm-Relish,1.25 z-score
same,binding signal,GST-Hu-p50,1.44 z-score
CCGATTAACATCACCGAAATTCCTGATGTTAATCGGGTCTTGATTCGCTTGACGCTGCTG,binding signal,[1],1.53 z-score
same,binding signal,GST-Dm-Relish,1.25 z-score
same,binding signal,GST-Hu-p50,2.52 z-score
CCGATTAACATCATGGTGCTTAATGATGTTAATCGGGTCTTGATTCGCTTGACGCTGCTG,binding signal,GST-Hu-p50,1.41 z-score
CCGATTAACATCAGAATTTTTCCTGATGTTAATCGGGTCTTGATTCGCTTGACGCTGCTG,binding signal,GST-Hu-p50,1.1 z-score
CCGATTAACATCAATTCCCAACCTGATGTTAATCGGGTCTTGATTCGCTTGACGCTGCTG,binding signal,[2],2.15 z-score
same,binding signal,[1],1.9 z-score
same,binding signal,GST-Co-NF-kB,2.06 z-score
same,binding signal,GST-Hu-p50,1.06 z-score
CCGATTAACATCACCTTAGGTTTTGATGTTAATCGGGTCTTGATTCGCTTGACGCTGCTG,binding signal,GST-Hu-p50,1.04 z-score
CCGATTAACATCACCCTCCAATTTGATGTTAATCGGGTCTTGATTCGCTTGACGCTGCTG,binding signal,GST-Hu-p50,1.13 z-score
CCGATTAACATCAGGAAACTCCATGATGTTAATCGGGTCTTGATTCGCTTGACGCTGCTG,binding signal,GST-Dm-Relish,1.62 z-score
same,binding signal,GST-Aq-NF-kB,2.15 z-score
CCGATTAACATCAGGAAAATCCATGATGTTAATCGGGTCTTGATTCGCTTGACGCTGCTG,binding signal,GST-Dm-Relish,1.26 z-score
same,binding signal,GST-Aq-NF-kB,2.69 z-score
CCGATTAACATCACTCTTCTCGGTGATGTTAATCGGGTCTTGATTCGCTTGACGCTGCTG,binding signal,[2],1.05 z-score
same,binding signal,[1],1.37 z-score
same,binding signal,GST-Dm-Relish,1.33 z-score
same,binding signal,GST-Hu-p50,1.72 z-score
CCGATTAACATCATATTGGGAAATGATGTTAATCGGGTCTTGATTCGCTTGACGCTGCTG,binding signal,[2],2.26 z-score
same,binding signal,[1],1.92 z-score
same,binding signal,GST-Co-NF-kB,2.03 z-score
same,binding signal,GST-Hu-p50,1.12 z-score
CCGATTAACATCAGCAATGTAGGTGATGTTAATCGGGTCTTGATTCGCTTGACGCTGCTG,binding signal,GST-Hu-p50,1.13 z-score
CCGATTAACATCACCAGGTTAGGTGATGTTAATCGGGTCTTGATTCGCTTGACGCTGCTG,binding signal,[2],1.1 z-score
same,binding signal,[1],1.85 z-score
same,binding signal,GST-Dm-Relish,1.36 z-score
same,binding signal,GST-Hu-p50,3.09 z-score
CCGATTAACATCAAGTACCAGGGTGATGTTAATCGGGTCTTGATTCGCTTGACGCTGCTG,binding signal,GST-Ap-NF-kB RHD,1.05 z-score
